The source made the active and inactive calls. Unless noted, no rule for the calls is given here.

A short description of experiment [1]: HepG2 liver cancer cell viability effects, profiling panel, resazurin fluorescence, 24 h, PK04 Diversity Set (AID 1172). Also: test concentration not given here. As to conditions: higher = more signal.
The nature of experiment [2]: basal S. cerevisiae growth modulation, no modifier, primary screen, OD600, strain BY4716, 24 h, basal condition (AID 1173). As to conditions: OD600, 24 h, higher = more signal, called active from +8 up or from −8 down.
Experiment [3] is described as follows: MM1S myeloma cell viability, profiling panel, resazurin fluorescence, basal, 24 h, PK04 Diversity Set (AID 1174).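 Also: MM1S multiple myeloma cell line; test concentration not given here.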 As to conditions: higher = more signal, called active from +8 up or from −8 down.
Experiment [4] has as its target Dihydroorotate dehydrogenase (quinone), mitochondrial (Plasmodium falciparum (isolate 3D7)) (UniProt Q08210). The experiment is described as follows: PfDHODH enzyme inhibitors, primary screen, biochemical, C-terminal His tag, absorbance 600 nm (AID 1175).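 Also: recombinant parasite enzyme with a five histidine tag at its C terminus; test concentration not given here.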 As to conditions: DCIP absorbance 600 nm, higher = more signal, called active from +8 up or from −8 down.
Experiment [5] is described as follows: P. aeruginosa biofilm formation inhibitors, primary screen, strain PAO1, LB-PBS medium, absorbance 600 nm (AID 1176). Also: test concentration not given here. As to conditions: P. aeruginosa PAO1 growth/biofilm, A600, 12 h; higher = more signal.
Experiment [6] can be described thus: S. cerevisiae RM11-1a growth modifiers, primary screen, strain RM11-1a, OD600, basal, 24 h (AID 1177).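 Also: cultures grown under basal conditions with no added stressor; test concentration not given here.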 As to conditions: OD600, 24 h, higher = more signal, called active from +8 up or from −8 down.
Experiment [7] is described as follows: E. coli acrAB mutant growth effects, primary screen, E. coli filamentation inducers, strain DRC39, OD650, 24 h (AID 1178).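 Also: growth measured as culture turbidity by optical density at 650 nm; test concentration not given here.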 Conditions: higher = more signal, called active from +8 up or from −8 down.
Experiment [8] can be described thus: E. coli acrAB mutant growth effects, primary screen, E. coli filamentation inducers, strain DRC39, OD650, 48 h (AID 1179).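 Also: screen aims at cell division blockers that make cells filament.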 Conditions: E. coli DRC39 delta-acrAB growth, higher = more signal, called active from +8 up or from −8 down.
Experiment [9] can be described thus: RPMI8226 myeloma cell viability, profiling panel, resazurin fluorescence, basal, 24 h, PK04 Diversity Set (AID 1180).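 Also: RPMI8826 multiple myeloma cell line at 5000 cells per well; test concentration not given here.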 Conditions: higher = more signal.
Experiment [10] deals with E3 ubiquitin-protein ligase XIAP (Homo sapiens) (UniProt P98170). Kind of experiment: XIAP binders, primary screen, biophysical, small-molecule microarray, fluorescence 635 nm (AID 1181).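 Also: score merges 667 nm emission and signal to noise over triplicate slides.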 As to conditions: small-molecule microarray binding, higher = more signal.
Sequence of E3 ubiquitin-protein ligase XIAP (Homo sapiens) (P98170 whole entry, looked up): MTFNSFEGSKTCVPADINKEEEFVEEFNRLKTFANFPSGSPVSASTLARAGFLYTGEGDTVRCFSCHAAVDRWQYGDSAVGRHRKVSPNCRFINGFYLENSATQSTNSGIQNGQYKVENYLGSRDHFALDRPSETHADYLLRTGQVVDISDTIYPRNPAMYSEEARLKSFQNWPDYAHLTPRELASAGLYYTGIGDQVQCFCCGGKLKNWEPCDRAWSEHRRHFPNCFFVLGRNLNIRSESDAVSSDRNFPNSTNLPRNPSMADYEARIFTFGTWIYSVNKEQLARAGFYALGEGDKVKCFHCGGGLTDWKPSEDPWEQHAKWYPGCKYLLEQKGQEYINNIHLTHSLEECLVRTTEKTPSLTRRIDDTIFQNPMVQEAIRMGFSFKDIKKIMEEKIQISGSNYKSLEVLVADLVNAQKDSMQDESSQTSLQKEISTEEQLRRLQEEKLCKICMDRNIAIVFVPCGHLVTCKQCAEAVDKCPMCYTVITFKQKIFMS

Sequence of Dihydroorotate dehydrogenase (quinone), mitochondrial (Plasmodium falciparum (isolate 3D7)) (Q08210 whole entry, looked up): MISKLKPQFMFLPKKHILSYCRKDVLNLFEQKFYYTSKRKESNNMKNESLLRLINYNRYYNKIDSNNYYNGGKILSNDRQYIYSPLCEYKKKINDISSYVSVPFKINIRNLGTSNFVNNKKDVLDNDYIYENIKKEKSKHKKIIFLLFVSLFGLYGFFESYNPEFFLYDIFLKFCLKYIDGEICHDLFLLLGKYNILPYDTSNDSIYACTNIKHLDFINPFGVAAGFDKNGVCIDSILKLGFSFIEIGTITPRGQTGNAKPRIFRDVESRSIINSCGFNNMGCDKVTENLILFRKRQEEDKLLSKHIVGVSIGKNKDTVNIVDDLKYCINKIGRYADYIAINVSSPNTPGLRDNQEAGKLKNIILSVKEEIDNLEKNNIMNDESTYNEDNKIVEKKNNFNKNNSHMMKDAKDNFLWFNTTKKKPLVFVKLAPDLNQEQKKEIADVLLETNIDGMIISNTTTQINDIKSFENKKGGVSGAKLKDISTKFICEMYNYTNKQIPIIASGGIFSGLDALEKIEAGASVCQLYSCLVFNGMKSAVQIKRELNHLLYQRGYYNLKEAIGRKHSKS

For the compound `O=C1OCC=C[C@H]2OC34C=CCN(CCN5CCOCC5)C(=O)[C@H]3N(CCCCCCO)C(=O)[C@@H]4[C@@H]12` (stereo not given in full), the z-score is -0.151 in experiment [1]; -0.0603 (inactive) in [2]; 0.501 (inactive) in experiment [3]; -0.677 (inactive) in experiment [5]; -0.762 (inactive) in experiment [6]; -0.193 (inactive) in [7]. Also, the z-score in [8] was 0.0937 (inactive); in experiment [9], 0.406. The composite z-score was -1.97 (inactive) in experiment [4] and 0.232 in [10].

As for `C=CCN1C(=O)[C@]2(COC(c3ccc(OCCCO)cc3)=N2)Cc2ccccc21`, the z-score was 0.653 in experiment [1]; -1.8 (inactive) in [2]; -0.99 (inactive) in experiment [3]; 0.286 (inactive) in [5]; -0.675 (inactive) in [6]; 0.695 (inactive) in experiment [7]. For the same compound, the z-score is 1.54 (inactive) in experiment [8] and -0.126 in [9]. In addition, the composite z-score in [4] was -1.5 (inactive); in [10], 0.0933.

Regarding `C=C(CCCC)C(=O)CC[C@H](OC(C)=O)c1ccc(CO)o1`, the z-score in experiment [1] is -0.658; in experiment [2] it was -0.948 (inactive); in experiment [3] it was 0.982 (inactive); in [5], -0.0221 (inactive); in [6], 0.285 (inactive); in experiment [7] it was 0.668 (inactive). Besides, the values for the z-score in experiment [8] and in [9] were -0.968 (inactive) and 0.496, respectively. Also, the composite z-score in [4] is -1.66 (inactive); in experiment [10], 0.343.

For the compound `O=C1C[C@@](C(=O)O)(c2ccc([N+](=O)[O-])cc2)[C@@H](c2ccc(CO)cc2I)N1C1CCCCC1`, the z-score in experiment [1] is 0.0536; in experiment [2], -5.06 (inactive); in experiment [3], -1.62 (inactive); in experiment [5], 1.16 (inactive); in experiment [6] it was -1.01 (inactive); in [7], 1.39 (inactive). Further, the z-score was 0.466 (inactive) in experiment [8] and -1.57 in experiment [9]. The composite z-score in experiment [4] was -1.68 (inactive); in experiment [10] it was -0.289.

Consider `COC(=O)[C@@]1(Cc2ccc(OC)cc2)[C@H]2c3cc(C(=O)N4CCCC4)n(C[C@H](O)CO)c3C[C@H]2CN1C(=O)c1ccccc1`, for which the z-score in experiment [1] was -0.0006; in experiment [2], 1.92 (inactive); in [3], -0.579 (inactive); in experiment [5], -0.306 (inactive); in experiment [6], 1.04 (inactive); in [7], 0.305 (inactive). Further, the z-score was 0.644 (inactive) in experiment [8] and -0.595 in experiment [9]. Moreover, the composite z-score was -0.475 (inactive) in [4] and -0.0251 in experiment [10].

In the case of `O=C1C2C=CC(C(O)c3ccc(B(O)O)cc3)N(Nc3ccc([N+](=O)[O-])cc3)C2C(=O)N1c1ccccc1` (stereo not given), the z-score is 0.0107 in [1]; -17.3 (active) in experiment [2]; -0.307 (inactive) in [3]; 0.188 (inactive) in experiment [5]; -22.9 (active) in experiment [6]; -1.01 (inactive) in [7]. In addition, the z-score is -0.657 (inactive) in experiment [8] and -0.423 in experiment [9]. The composite z-score in experiment [4] is -3.05 (inactive); in experiment [10], 0.0823.

On to `CC1CC/C=C\[C@H]2OC34C=CCN(Cn5nnc6ccccc65)C(=O)[C@H]3N(CCCO)C(=O)[C@@H]4C2C(=O)O1` (stereo not given in full), for which the z-score in experiment [1] was -0.0236; in experiment [2] it was 1.06 (inactive); in [3] it was 0.502 (inactive); in experiment [5] it was -0.221 (inactive); in [6], 0.801 (inactive); in experiment [7], 0.0706 (inactive). The z-score in experiment [8] was -0.0371 (inactive); in [9] it was 0.623. Moreover, the composite z-score in [4] was 0.317 (inactive); in experiment [10], 0.244.

Regarding `C=CCC(OC(C)=O)[C@@H]1[C@@H](N(Cc2ccc(-c3ccccc3)cc2)C(=O)c2ccc(C)cc2)c2cc(OCCCO)ccc2N1C(=O)Cc1ccc(OC)cc1` (stereo not given in full), the z-score in [1] is 0.989; in [2], -0.397 (inactive); in [3], 1.02 (inactive); in experiment [5], -0.312 (inactive); in experiment [6], -1.65 (inactive); in experiment [7], -0.104 (inactive). The z-score was 0.393 (inactive) in experiment [8] and 0.72 in experiment [9]. In addition, the composite z-score is -1.17 (inactive) in experiment [4] and -0.165 in [10].

Consider `CCCCCCCCCCC(O)C1C=CC2C(=O)N(c3ccccc3)C(=O)C2N1Nc1ccc([N+](=O)[O-])cc1` (stereo not given), for which the z-score was -0.573 in [1]; 0.673 (inactive) in experiment [2]; -0.0843 (inactive) in experiment [3]; 0.285 (inactive) in experiment [5]; 0.0401 (inactive) in experiment [6]; -0.552 (inactive) in experiment [7]. The z-score is 0.0458 (inactive) in experiment [8] and -1.11 in [9]. The composite z-score in [4] was -0.838 (inactive); in [10] it was -0.126.

On to `CN1C(=O)C2C=CC(C(O)c3ccccc3)N(NC(=O)OC(C)(C)C)C2C1=O` (stereo not given), for which the z-score in [1] is -1.24; in experiment [2] it was 1.34 (inactive); in [3], -0.749 (inactive); in [5], 0.31 (inactive); in experiment [6], 1.18 (inactive); in [7], -0.68 (inactive). In addition, the z-score was -0.454 (inactive) in [8] and -0.0265 in experiment [9]. Also, the composite z-score in [4] was 0.802 (inactive); in experiment [10], 0.0338.

For `CO[C@H]1O[C@H](CO)[C@@H](OC(=O)Nc2ccc3c(c2)OCO3)[C@H](OC(=O)Nc2ccc3c(c2)OCO3)[C@H]1OC(=O)Nc1ccc2c(c1)OCO2`, the z-score was -0.159 in experiment [1]; 1.66 (inactive) in [2]; -0.798 (inactive) in [3]; 2.5 (inactive) in experiment [5]; 2.54 (inactive) in [6]; 1.73 (inactive) in [7]. In addition, the z-score in [8] is -0.273 (inactive); in [9], -0.511. The composite z-score in experiment [4] is -0.145 (inactive); in experiment [10] it was 0.463.

With `C=CCN1C(=O)[C@]2(Cc3ccccc31)N=C(c1ccc(OCCCO)cc1)O[C@@H]2c1ccccc1`, the z-score in experiment [1] is -1.05; in experiment [2], -2.22 (inactive); in experiment [3] it was -1.48 (inactive); in experiment [5], 0.134 (inactive); in [6] it was 0.821 (inactive); in experiment [7], -1.3 (inactive). For the same compound, the z-score in [8] was -0.802 (inactive); in experiment [9], -1.33. Moreover, the values for the composite z-score in experiment [4] and in experiment [10] were -0.699 (inactive) and -0.0062, respectively.

Turning to `COc1ccc([Si](C)(C)[C@H]2[C@H](CCO)O[C@@]3(C(=O)N(Cc4ccccc4)c4ccc(N5C(=O)COc6ccccc65)cc43)[C@@H]2C)cc1`, the z-score in experiment [1] was -0.981; in experiment [2] it was 0.0662 (inactive); in experiment [3], -2.72 (inactive); in [5], 1.31 (inactive); in [6] it was 3.06 (inactive); in [7] it was 1.2 (inactive). The z-score in experiment [8] is 0.433 (inactive); in experiment [9], -3.14. The results for the composite z-score in experiment [4] and in experiment [10] were 0.0861 (inactive) and -0.0622, respectively.
